# Measurements taken from PubChem BioAssay.
# Unmarked numbers belong to inactive results. Entries that show only a call come without a potency. For some assays here: Potency and affinity values are given separately. The source made the active and inactive calls. Unless noted, the rule behind the calls is not given here.
# What was measured:
# [1] = antimalarial activity against Dd2 strain (AID 2302;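 active = growth inhibition above 50% at the single 2 µM test dose, taken to imply half-maximal potency below 2 µM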); conditions: P. falciparum Dd2 in RBCs, LDH growth readout, 72 h; at 2 µM; hits give high values
# [2] = human hepatoma cell viability loss – ATP luminescence, cytotoxicity control for P. falciparum antimalarial project, primary screen (AID 2303;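 active = inhibition above 50%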); conditions: HepG2 viability, 24-48 h, at 10 µM, hits give high values
# [3] = target: L-lactate dehydrogenase (Plasmodium falciparum (isolate CDC / Honduras)) (UniProt Q27743); experiment: PfLDH activity inhibition – cell lysate, 3D7 strain, counter-screen for P. falciparum growth inhibition project (AID 2304); conditions: P. falciparum 3D7 crude extract, LDH APAD/NBT absorbance; at 2 µM; hits give high values
# [4] = inhibition of 3D7 malaria parasite growth – strain 3D7 (AID 2306); conditions: P. falciparum 3D7 erythrocytic growth, LDH absorbance, 72 h; at 2 µM; hits give high values
# [5] = target: Calcium-dependent protein kinase 1 (Plasmodium falciparum (isolate 3D7)) (UniProt P62344); experiment: PfCDPK1 kinase inhibitors, biochemical, TCAMS library (AID 1159585; cut-off not given, nearly all actives have IC50 up to about 0.98 µM;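 note: inhibitors leave more ATP so luminescence rises with inhibition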); conditions: recombinant PfCDPK1, Kinase-Glo ATP depletion luminescence
# [6] = target: Plasmodium falciparum protein kinase 6 (PK6, PF3D7_1337100) (UniProt Q8IDW1); experiment: PfPK6 kinase inhibitors, biochemical, TCAMS library (AID 1159586); conditions: recombinant PfPK6, Kinase-Glo ATP depletion luminescence
# [7] = target: Protein kinase 7 (PK7), Plasmodium falciparum 3D7 (PF3D7_0213400) (UniProt Q7YTF7); experiment: inhibition of Plasmodium PK7 catalytic activity – biochemical, TCAMS antimalarial set, Kinase-Glo luminescence (AID 1159587); conditions: recombinant PfPK7, Kinase-Glo ATP depletion luminescence
# [8] = target: Calcium-dependent protein kinase 4 (Plasmodium falciparum (isolate 3D7)) (UniProt Q8IBS5); experiment: PfCDPK4 kinase inhibitors, biochemical, TCAMS library (AID 1159588; cut-off not given, nearly all actives have IC50 up to about 0.91 µM); conditions: recombinant PfCDPK4, Kinase-Glo ATP depletion luminescence
# Sequence of Calcium-dependent protein kinase 4 (Plasmodium falciparum (isolate 3D7)) (Q8IBS5 whole entry, looked up): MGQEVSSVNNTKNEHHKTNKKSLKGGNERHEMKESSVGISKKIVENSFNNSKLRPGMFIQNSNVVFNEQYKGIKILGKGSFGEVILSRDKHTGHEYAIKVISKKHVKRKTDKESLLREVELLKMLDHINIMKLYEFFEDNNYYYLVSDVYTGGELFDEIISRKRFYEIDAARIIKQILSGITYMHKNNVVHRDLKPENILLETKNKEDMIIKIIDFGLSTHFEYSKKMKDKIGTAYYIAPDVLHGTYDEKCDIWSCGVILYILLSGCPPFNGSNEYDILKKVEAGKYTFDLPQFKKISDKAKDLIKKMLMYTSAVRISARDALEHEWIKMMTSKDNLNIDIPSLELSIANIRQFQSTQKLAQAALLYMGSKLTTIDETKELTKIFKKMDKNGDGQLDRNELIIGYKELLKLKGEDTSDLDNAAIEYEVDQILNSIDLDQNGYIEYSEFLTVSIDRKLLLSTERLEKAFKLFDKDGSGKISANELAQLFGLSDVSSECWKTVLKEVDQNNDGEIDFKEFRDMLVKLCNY
# Sequence of Calcium-dependent protein kinase 1 (Plasmodium falciparum (isolate 3D7)) (P62344 whole entry, looked up): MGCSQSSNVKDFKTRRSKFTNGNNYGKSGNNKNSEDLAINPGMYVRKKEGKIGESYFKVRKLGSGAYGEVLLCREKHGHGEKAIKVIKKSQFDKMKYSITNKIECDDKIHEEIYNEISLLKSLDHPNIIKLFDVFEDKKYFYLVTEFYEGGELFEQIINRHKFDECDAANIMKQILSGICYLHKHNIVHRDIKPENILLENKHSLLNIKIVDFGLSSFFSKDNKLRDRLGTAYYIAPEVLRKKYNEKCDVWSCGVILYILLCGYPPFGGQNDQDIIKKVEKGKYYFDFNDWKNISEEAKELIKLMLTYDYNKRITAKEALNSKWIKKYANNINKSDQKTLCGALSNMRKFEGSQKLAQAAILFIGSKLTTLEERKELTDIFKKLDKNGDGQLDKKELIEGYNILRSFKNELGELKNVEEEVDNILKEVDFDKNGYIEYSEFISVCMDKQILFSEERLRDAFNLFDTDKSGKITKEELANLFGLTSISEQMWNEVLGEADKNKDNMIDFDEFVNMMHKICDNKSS
# Sequence of Plasmodium falciparum protein kinase 6 (PK6, PF3D7_1337100) (Q8IDW1 1-305): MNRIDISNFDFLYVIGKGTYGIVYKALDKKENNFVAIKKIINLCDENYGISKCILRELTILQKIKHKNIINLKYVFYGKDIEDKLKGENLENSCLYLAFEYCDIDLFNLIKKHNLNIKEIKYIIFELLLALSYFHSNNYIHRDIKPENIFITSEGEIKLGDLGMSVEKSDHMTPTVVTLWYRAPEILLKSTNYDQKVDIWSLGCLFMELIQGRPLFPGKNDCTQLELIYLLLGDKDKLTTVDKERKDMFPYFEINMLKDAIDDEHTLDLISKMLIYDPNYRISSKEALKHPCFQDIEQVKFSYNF
# Sequence of L-lactate dehydrogenase (Plasmodium falciparum (isolate CDC / Honduras)) (Q27743 whole entry, looked up): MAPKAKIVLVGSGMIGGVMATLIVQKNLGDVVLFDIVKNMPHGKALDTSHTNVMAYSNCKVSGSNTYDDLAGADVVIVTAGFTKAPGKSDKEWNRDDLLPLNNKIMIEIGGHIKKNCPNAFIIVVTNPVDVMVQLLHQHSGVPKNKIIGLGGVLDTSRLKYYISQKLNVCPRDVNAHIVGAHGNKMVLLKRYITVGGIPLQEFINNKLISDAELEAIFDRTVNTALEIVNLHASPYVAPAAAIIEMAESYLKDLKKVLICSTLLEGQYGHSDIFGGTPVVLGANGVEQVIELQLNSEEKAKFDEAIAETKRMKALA
# Sequence of Protein kinase 7 (PK7), Plasmodium falciparum 3D7 (PF3D7_0213400) (Q7YTF7 1-343): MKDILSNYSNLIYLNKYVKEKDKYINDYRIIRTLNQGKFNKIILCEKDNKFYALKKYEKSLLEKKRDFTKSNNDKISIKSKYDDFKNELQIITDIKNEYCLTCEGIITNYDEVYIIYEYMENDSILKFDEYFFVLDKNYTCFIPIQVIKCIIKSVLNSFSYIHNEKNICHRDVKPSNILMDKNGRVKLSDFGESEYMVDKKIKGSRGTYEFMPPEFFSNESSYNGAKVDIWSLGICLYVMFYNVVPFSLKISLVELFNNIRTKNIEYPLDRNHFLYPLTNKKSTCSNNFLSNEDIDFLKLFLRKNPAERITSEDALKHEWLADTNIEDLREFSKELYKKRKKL
Compound,growth inhibition [1],inhibition [2],inhibition [3] [%],growth inhibition [4],outcome [5],outcome [6],outcome [7],outcome [8]
CCc1ccc(CN2CCC(CNC(=O)c3cc(-c4cccc(Cl)c4)cs3)C2)cc1 (stereo not given),19%,27%,4,88% (active),inactive,inactive,inactive,inactive
COc1ccc(OC)c(-c2ccc(O)c(CNCC(C)c3ccccc3)c2)c1 (stereo not given),96% (active),26%,-2,98% (active),inactive,inactive,inactive,inactive
c1ccc(-n2ncc(CNCc3ccc(-c4cccc(-c5nc6ccccc6[nH]5)c4)cc3)n2)cc1,9%,21%,3,94% (active),inactive,inactive,inactive,inactive
CN(C)c1ccc(NC(=O)Nc2ccnc3ccc(Br)cc23)cc1,21%,-5%,6,91% (active),inactive,inactive,inactive,inactive
COc1ccc2nccc(NN=Cc3ccccc3F)c2c1,98% (active),23%,-2,103% (active),inactive,inactive,inactive,inactive
N#Cc1ccc(NC(=NC2CCN(Cc3ccccc3)CC2)Nc2ccccc2Cl)c(O)c1,97% (active),31%,0,101% (active),inactive,inactive,inactive,inactive
Cc1ccc(C=C2SC(=Nc3ccccc3)NC2=O)c(C)c1,90% (active),1%,-2,93% (active),inactive,inactive,inactive,inactive
O=C(Nc1cccc(-c2cccc(-c3nc4ccccc4[nH]3)c2)c1)Nc1ccc2c(c1)OCO2,57% (active),25%,-4,101% (active),inactive,inactive,inactive,inactive
COc1nc2c(CCN3CC[C@H](NCc4ccc5c(c4)NC(=O)CO5)[C@H](O)C3)c(Cl)cnc2cc1F,22%,21%,-3,90% (active),inactive,inactive,inactive,inactive
COc1cc(NC(=O)/C=C/c2ccccc2OC(F)(F)F)cc(OCCN2CCC(O)(c3ccccc3)CC2)c1,50% (active),61% (active),2,102% (active),inactive,inactive,inactive,inactive
CC(Oc1c(C2CCN(CCCCNC(=O)c3ccc(-c4ccc(Cl)cc4)cc3)CC2)ccc2c1CCCC2)C(N)=O (stereo not given),16%,100% (active),3,99% (active),inactive,inactive,inactive,inactive
CCN(CC)CCN(Cc1ccc(-c2ccc(C(F)(F)F)cc2)cc1)C(=O)Cn1c(CCc2cccc(F)c2F)nc(=O)c2cc(F)ccc21,45%,15%,0,98% (active),inactive,inactive,inactive,inactive
O=C(Nc1ccc(N2CCCN(Cc3cccc(F)c3)CC2)cc1)c1cccs1,96% (active),2%,0,96% (active),inactive,inactive,inactive,inactive
Cc1ccc(NC(=O)c2ccc(NCCCN3CC(C)CC(C)C3)c([N+](=O)[O-])c2)cc1F (stereo not given),85% (active),18%,-8,101% (active),inactive,inactive,inactive,inactive
O=c1cc(-c2cccc(C(F)(F)F)c2)nc(Nc2ccc(Cl)c(Cl)c2)[nH]1,97% (active),57% (active),-2,97% (active),inactive,inactive,inactive,inactive
CCN(CC)c1ccc(-c2nc3ncc(Cl)cc3[nH]2)cc1,85% (active),16%,-5,85% (active),inactive,inactive,inactive,inactive
Cc1cc(-c2nc3ccc(C(=O)NCc4ccccc4)cc3n2C2CCN(C(=O)c3ccc(-c4ccccc4)cc3)CC2)ccn1,97% (active),36%,1,95% (active),inactive,inactive,inactive,inactive
Cc1ccc(-c2nc(N3CCN(C(=O)c4ccco4)CC3)c3ccc(Cl)cc3n2)cc1,78% (active),17%,3,90% (active),inactive,inactive,inactive,inactive
CCc1sc(CN(CCCNc2cc(=O)c3ccccc3[nH]2)Cc2sc(CC)c(Br)c2-c2ccsc2)c(-c2ccsc2)c1Br,98% (active),10%,0,99% (active),inactive,inactive,inactive,inactive
COc1ccc(N2CCN(CCCC/C=C/c3ccc(NC(=O)c4cc(Cl)cc(Cl)c4)cc3)CC2)c(OC)c1,39%,20%,5,99% (active),inactive,inactive,inactive,inactive

Compound,growth inhibition [1],inhibition [2],inhibition [3] [%],growth inhibition [4],outcome [5],outcome [6],outcome [7],outcome [8]
O=C(Nc1ccc(-c2nc3ccccc3[nH]2)cc1)C1CCN(Cc2cccc(F)c2F)CC1,51% (active),23%,2,97% (active),inactive,inactive,inactive,inactive
CN1CC[C@@H](Oc2cc(C(=O)NCc3ccc(Cl)c(Cl)c3)ccc2C(F)(F)F)C1,4%,8%,2,88% (active),inactive,inactive,inactive,inactive
O=C(Nc1cc2cc(-c3ccc(CN4CCCCC4)cc3)ccc2n2cnnc12)NC1CCCC1,98% (active),78% (active),-4,100% (active),inactive,inactive,inactive,inactive
CN(C)CCCNc1nccc(N(C)c2ccc(NC(=O)Nc3cc(C(F)(F)F)ccc3F)cc2)n1,25%,97% (active),2,93% (active),inactive,inactive,inactive,inactive
CCCc1ccccc1Nc1nc(C)cc(N(CC)CCCN2CCCCC2)n1,49%,27%,-3,98% (active),inactive,inactive,inactive,inactive
CC(=O)Nc1cccc(C(=O)Nc2cccc(-c3ccc(-c4nc5ccc(C(F)(F)F)cc5[nH]4)s3)c2)c1,46%,80% (active),-3,98% (active),inactive,inactive,inactive,inactive
CCc1c[nH]c2c(N3CCCC3=O)cc(C(=O)N[C@@H](Cc3ccccc3)[C@H](O)CNC(C)(C)CCCC(C)C)cc12,97% (active),22%,1,96% (active),inactive,inactive,inactive,inactive
CC(=O)Nc1ccc(CN(Cc2ccc(F)cc2)Cc2ccc3c(c2)OCO3)cc1,87% (active),3%,6,91% (active),inactive,inactive,inactive,inactive
CN(C)C(=O)c1ccc(CN(Cc2ccc(OC(C)(C)C)cc2)Cc2ccc3c(c2)OCCO3)cc1,96% (active),-5%,1,95% (active),inactive,inactive,inactive,inactive
Cn1cncc1C(=O)Nc1cccc(-c2ccc(-c3nc4ccccc4[nH]3)cc2)c1,11%,-5%,1,99% (active),inactive,inactive,inactive,inactive
COc1ccc2c(NN=Cc3ccccc3Cl)cc(C)nc2c1,99% (active),5%,2,101% (active),inactive,inactive,inactive,inactive
Cc1cc(Cl)ccc1NC(=O)Nc1ccc2nccc(N3CCN(C)CC3)c2c1,74% (active),-1%,1,101% (active),inactive,inactive,inactive,inactive
Cc1noc(=O)c2ccc(NC(=O)C(O)(CSc3ccccc3)CC(C)C)cc12 (stereo not given),89% (active),-15%,0,99% (active),inactive,inactive,inactive,inactive
Cc1ccccc1Nc1nc(NCc2ccccc2)nc2ccccc12,35%,39%,-3,88% (active),inactive,inactive,inactive,inactive
Fc1ccc2nc(-c3cccc(-c4ccc(CN5CCN(c6cnccn6)CC5)cc4)c3)[nH]c2c1,31%,19%,-4,96% (active),inactive,inactive,inactive,inactive
NS(=O)(=O)c1ccccc1Nc1nc(Nc2ccc(N3CCOCC3)cc2)nc2c1CCC2,99% (active),21%,-1,96% (active),inactive,inactive,inactive,inactive
CCOc1ccnc(=O)[nH]1,95% (active),-4%,5,97% (active),inactive,inactive,inactive,inactive
CCN(CCNS(C)(=O)=O)c1ccc(N)c(C)c1,11%,-4%,-4,91% (active),inactive,inactive,inactive,inactive
Cc1cccc(Nc2nccc(NCC(O)c3ccc(C(F)(F)F)cc3)n2)c1 (stereo not given),54% (active),11%,0,101% (active),inactive,inactive,inactive,inactive
O=C(/C=C/c1ccc(Cl)c(Cl)c1)NCCCCCN1CCC(NC(=O)c2ccc([N+](=O)[O-])cc2)CC1,6%,36%,-2,100% (active),inactive,inactive,inactive,inactive
